Data on 34 compounds can be found in ChEMBL document CHEMBL1961873, “Compounds: GSK PKIS; Assays: Nanosyn kinase panel” (2012).

For the first test, the target named is Tyrosine-protein kinase Fyn (Homo sapiens) (UniProt P06241). To be noted: at 0.1 µM.
Sequence of Tyrosine-protein kinase Fyn (Homo sapiens) (P06241 2-537 limits assumed): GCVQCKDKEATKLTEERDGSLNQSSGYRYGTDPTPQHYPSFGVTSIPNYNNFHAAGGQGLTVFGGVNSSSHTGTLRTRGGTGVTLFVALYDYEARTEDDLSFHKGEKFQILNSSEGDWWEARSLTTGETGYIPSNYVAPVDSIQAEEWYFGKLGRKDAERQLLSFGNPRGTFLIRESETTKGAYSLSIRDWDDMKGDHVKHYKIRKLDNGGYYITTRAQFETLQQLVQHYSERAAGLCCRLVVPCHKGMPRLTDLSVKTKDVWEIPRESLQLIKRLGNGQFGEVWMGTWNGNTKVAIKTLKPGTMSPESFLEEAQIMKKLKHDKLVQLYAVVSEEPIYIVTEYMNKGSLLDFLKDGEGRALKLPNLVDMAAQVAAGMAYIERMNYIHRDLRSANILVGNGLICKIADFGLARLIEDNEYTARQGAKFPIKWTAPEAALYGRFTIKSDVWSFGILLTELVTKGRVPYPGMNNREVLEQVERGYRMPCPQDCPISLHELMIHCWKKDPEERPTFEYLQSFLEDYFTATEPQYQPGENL
In the case of `COc1cc2ncn(-c3cc(OCc4cccs4)c(C(N)=O)s3)c2cc1OC`, the inhibition – broadly, the drop in the measured response relative to a control, in per cent – is -2.3%.
Turning to `COc1cc(C)c(N(C)C(=O)CN(C)C)cc1Nc1nc(Nc2cccc(F)c2C(N)=O)c2cc[nH]c2n1`, the inhibition is -3.95%.
For the compound `CN(C)CCCNc1nccc(-c2c(-c3ccc(F)cc3)nn3cc(C(F)(F)F)ccc23)n1`, the inhibition was -2.36%.
For the compound `COc1cccc(/C=N/Nc2ncnc3c2cnn3-c2cccc(OC)c2)c1`, the inhibition is 2.39%.
The same measure, in the same setting: under `CCC(=O)Nc1ccc(C)c(-c2ccc(C(=O)NCC3CC3)cc2)c1` stands 1.58%; under `CCS(=O)(=O)c1ccc(OC)c(Nc2ncc(-c3cccc(-c4ccccc4F)c3)o2)c1`, 47.1%; under `C#Cc1cccc(Nc2ncnc3ccc(OCCCCNCCS(C)(=O)=O)cc23)c1`, -1.92%.
Consider `CS(=O)(=O)CCNCc1ccc(-c2ccc3ncnc(Nc4ccc(OCc5ccccc5)c(Br)c4)c3c2)o1`, for which the inhibition was -0.04%.
`COc1cc2ncn(-c3cc(OCCc4ccccc4)c(C(N)=O)s3)c2cc1OC`: the inhibition was found to be 2.91%.
As for `NS(=O)(=O)c1ccc(N/N=C2\C(=O)Nc3ccc(-c4cnco4)cc32)cc1`, the inhibition was -0.9%.
Take `Cc1ccc(C(=O)NC2CCC2)cc1-c1ccc(C(=O)NCC2CC2)cc1`: the inhibition worked out at 0.98%.
In the case of `COc1ccc2cc(-c3c(-c4ccncc4)nc(-c4ccc([S+](C)[O-])cc4C)n3C)ccc2c1` (stereo not drawn), the inhibition stood at 1.51%.
As to `COc1cc(N2CCN(C(C)C)CC2)ccc1Nc1nc(Nc2ccc(F)cc2C(=O)NC[C@@H](O)CO)c2cc[nH]c2n1`, the inhibition came to 0.03%.
`COc1ccc2ncn(-c3cc(O[C@H](C)c4ccccc4Cl)c(C(N)=O)s3)c2c1`: the inhibition is -4.31%.
Consider `Fc1ccc(-c2nc3n(c2-c2ccncc2)CCS3)cc1`, for which the inhibition worked out at 0.03%.
The same measure, in the same setting: under `CN1CCN(CCCNc2nc3ccc(Oc4ccc(NC(=O)Nc5cc(C(F)(F)F)ccc5F)cc4)cc3[nH]2)CC1` stands -4.47%; under `Fc1ccc(-c2c(-c3ccncc3)nc3n2CCS3)cc1`, -3.03%; under `NCc1ccc(-n2c(-c3nonc3N)nc3cnccc32)cc1`, 1.24%.
Turning to `CCS(=O)(=O)c1ccc(OC)c(Nc2ncc(-c3ccccc3Cl)o2)c1`, the inhibition came to 2.29%.
Regarding `Fc1ccc(-c2ncn(C3CCNCC3)c2-c2ccnc(Oc3ccc(F)c(F)c3)n2)cc1`, the inhibition was -4.18%.
On to `Fc1ccc(-c2ncn(C3CCNCC3)c2-c2ccnc(Oc3ccc(Oc4ccccc4)cc3)n2)cc1`, for which the inhibition was 2.65%.
Turning to `C[C@@H](Oc1cc(-n2cnc3ccc(OC4CCN(C)CC4)cc32)sc1C(N)=O)c1ccccc1Cl`, the inhibition was -3.18%.
For `c1ccc(-c2n[nH]cc2-c2ccnc(-c3ccc(OCCN4CCOCC4)cc3)c2)nc1`, the inhibition is -0.84%.
As for `c1ccc(Oc2ccc(Nc3ncc(-c4ccccc4)o3)cc2)cc1`, the inhibition worked out at 0.57%.
As to `COc1cccc(-n2cnc3c(N/N=C/c4ccncc4)ncnc32)c1`, the inhibition was -0.06%.
The same measure, in the same setting: under `C[C@@H](Oc1cc(-n2cnc3ccc(OCC4CCN(C)CC4)cc32)sc1C(N)=O)c1ccccc1Cl` stands 4.31%; under `CCN(CC)Cc1ccc(Nc2nccc(-c3cnn4ncccc34)n2)cc1`, -1.69%; under `Cc1nnc(-c2ccc(C)c(-c3ccc(C(=O)NCc4ccc(Cl)cc4)cc3)c2)o1`, -2.42%.
With `O=C(Nc1n[nH]c2cc(-c3ccccc3)ccc12)C1CC1`, the inhibition was found to be 1.14%.
Consider `COc1cc(Nc2ncc3c(C)nc(-c4cccc(Oc5ccccc5)c4)n3n2)cc(OC)c1OC`, for which the inhibition worked out at 1.2%.
Same read-out and setting: under `Clc1ccc(CNc2nccc(-c3cnn4ncccc34)n2)cc1` stands -1.29%.
In the case of `CN(C)c1ccc2c(c1)/C(=C/Nc1ccc(S(N)(=O)=O)cc1)C(=O)N2`, the inhibition was determined as 2.68%.
With `CNC(=O)c1cncc(/C=C/c2c(C)cccc2C)c1`, the inhibition stood at 0.61%.
Still for that read-out and setting: under `COc1cc(Nc2ncc3c(C)nc(-c4cccc(C(F)(F)F)c4)n3n2)cc(OC)c1OC` stands 6.79%.

The target is the same in a further test. Particulars: at 1 µM.
As for `COc1cc2ncn(-c3cc(OCc4cccs4)c(C(N)=O)s3)c2cc1OC`, the inhibition was determined as 10.6%.
As to `COc1cc(C)c(N(C)C(=O)CN(C)C)cc1Nc1nc(Nc2cccc(F)c2C(N)=O)c2cc[nH]c2n1`, the inhibition is -2.41%.
Turning to `CN(C)CCCNc1nccc(-c2c(-c3ccc(F)cc3)nn3cc(C(F)(F)F)ccc23)n1`, the inhibition stood at 0.28%.
As for `COc1cccc(/C=N/Nc2ncnc3c2cnn3-c2cccc(OC)c2)c1`, the inhibition worked out at 7.98%.
As for `CCC(=O)Nc1ccc(C)c(-c2ccc(C(=O)NCC3CC3)cc2)c1`, the inhibition stood at 4.1%.
For `CCS(=O)(=O)c1ccc(OC)c(Nc2ncc(-c3cccc(-c4ccccc4F)c3)o2)c1`, the inhibition is 85.6%.
For the compound `C#Cc1cccc(Nc2ncnc3ccc(OCCCCNCCS(C)(=O)=O)cc23)c1`, the inhibition came out at 2.18%.
As for `CS(=O)(=O)CCNCc1ccc(-c2ccc3ncnc(Nc4ccc(OCc5ccccc5)c(Br)c4)c3c2)o1`, the inhibition is 1.37%.
On to `COc1cc2ncn(-c3cc(OCCc4ccccc4)c(C(N)=O)s3)c2cc1OC`, for which the inhibition was determined as 2.86%.
Consider `NS(=O)(=O)c1ccc(N/N=C2\C(=O)Nc3ccc(-c4cnco4)cc32)cc1`, for which the inhibition is 7.81%.
On to `Cc1ccc(C(=O)NC2CCC2)cc1-c1ccc(C(=O)NCC2CC2)cc1`, for which the inhibition was found to be 2.7%.
Consider `COc1ccc2cc(-c3c(-c4ccncc4)nc(-c4ccc([S+](C)[O-])cc4C)n3C)ccc2c1` (stereo not drawn), for which the inhibition stood at 1.8%.
On to `COc1cc(N2CCN(C(C)C)CC2)ccc1Nc1nc(Nc2ccc(F)cc2C(=O)NC[C@@H](O)CO)c2cc[nH]c2n1`, for which the inhibition is -0.08%.
Regarding `COc1ccc2ncn(-c3cc(O[C@H](C)c4ccccc4Cl)c(C(N)=O)s3)c2c1`, the inhibition was -3.05%.
Regarding `Fc1ccc(-c2nc3n(c2-c2ccncc2)CCS3)cc1`, the inhibition is -3.64%.
Turning to `CN1CCN(CCCNc2nc3ccc(Oc4ccc(NC(=O)Nc5cc(C(F)(F)F)ccc5F)cc4)cc3[nH]2)CC1`, the inhibition is -1.88%.
Take `Fc1ccc(-c2c(-c3ccncc3)nc3n2CCS3)cc1`: the inhibition was 0.5%.
`NCc1ccc(-n2c(-c3nonc3N)nc3cnccc32)cc1`: the inhibition was determined as 0.2%.
Still for that read-out and setting: under `CCS(=O)(=O)c1ccc(OC)c(Nc2ncc(-c3ccccc3Cl)o2)c1` stands 19.1%; under `Fc1ccc(-c2ncn(C3CCNCC3)c2-c2ccnc(Oc3ccc(F)c(F)c3)n2)cc1`, -4.44%.
On the same count and under the same terms, under `Fc1ccc(-c2ncn(C3CCNCC3)c2-c2ccnc(Oc3ccc(Oc4ccccc4)cc3)n2)cc1` stands 5.66%; under `C[C@@H](Oc1cc(-n2cnc3ccc(OC4CCN(C)CC4)cc32)sc1C(N)=O)c1ccccc1Cl`, -4.42%.
Regarding `c1ccc(-c2n[nH]cc2-c2ccnc(-c3ccc(OCCN4CCOCC4)cc3)c2)nc1`, the inhibition is 4.24%.
Turning to `c1ccc(Oc2ccc(Nc3ncc(-c4ccccc4)o3)cc2)cc1`, the inhibition turned out to be 2.97%.
As to `COc1cccc(-n2cnc3c(N/N=C/c4ccncc4)ncnc32)c1`, the inhibition worked out at 25.6%.
Turning to `C[C@@H](Oc1cc(-n2cnc3ccc(OCC4CCN(C)CC4)cc32)sc1C(N)=O)c1ccccc1Cl`, the inhibition came out at 15.3%.
Consider `CCN(CC)Cc1ccc(Nc2nccc(-c3cnn4ncccc34)n2)cc1`, for which the inhibition is 5.04%.
On to `Cc1nnc(-c2ccc(C)c(-c3ccc(C(=O)NCc4ccc(Cl)cc4)cc3)c2)o1`, for which the inhibition is -1.62%.
Still for that read-out and setting: under `O=C(Nc1n[nH]c2cc(-c3ccccc3)ccc12)C1CC1` stands 5.27%; under `COc1cc(Nc2ncc3c(C)nc(-c4cccc(Oc5ccccc5)c4)n3n2)cc(OC)c1OC`, 8.45%; under `Clc1ccc(CNc2nccc(-c3cnn4ncccc34)n2)cc1`, 0.07%.
Still for that read-out and setting: under `CN(C)c1ccc2c(c1)/C(=C/Nc1ccc(S(N)(=O)=O)cc1)C(=O)N2` stands 13.1%; under `CNC(=O)c1cncc(/C=C/c2c(C)cccc2C)c1`, 29.6%.
Consider `COc1cc(Nc2ncc3c(C)nc(-c4cccc(C(F)(F)F)c4)n3n2)cc(OC)c1OC`, for which the inhibition was 39.7%.
